The source of these data is article PMC11006913.

Substitutions are numbered along the chain they refer to.

Common to all, as to test: PBM; 200 nM protein, PBS
Settings in all cases: dsDNA, one strand shown

Experiment [1] has as its target T1, SIX6 (Homo sapiens, UniProt O95475 114-200, L167I).
T1 sequence: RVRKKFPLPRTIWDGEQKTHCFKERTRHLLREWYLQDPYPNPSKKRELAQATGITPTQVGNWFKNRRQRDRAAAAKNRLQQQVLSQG

In experiment [2] the target is T2, SIX6 (Homo sapiens, UniProt O95475 114-200, L143V).
T2 sequence: T1 sequence with L30V, I54L

Experiment [3] deals with T3, SIX6 (Homo sapiens, UniProt O95475 114-200, H141N).
T3 sequence: T1 sequence with H28N, I54L

In experiment [4] the target is T4, SIX6 (Homo sapiens, UniProt O95475 114-200, T165P).
T4 sequence: T1 sequence with T52P, I54L

For experiment [5], the target named is T5, SIX6 (Homo sapiens, UniProt O95475 114-200, L167M).
T5 sequence: T1 sequence with I54M

The target in experiment [6] is T6, SIX6 (Homo sapiens, UniProt O95475 114-200, L143M).
T6 sequence: T1 sequence with L30M, I54L

Experiment [7] concerns the target T7, SIX6 (Homo sapiens, UniProt O95475 114-200, L143I).
T7 sequence: T1 sequence with L30I, I54L

For experiment [8], the target named is T8, SIX6 (Homo sapiens, UniProt O95475 114-200, T165G).
T8 sequence: T1 sequence with T52G, I54L

For experiment [9], the target named is T9, SIX6 (Homo sapiens, UniProt O95475 114-200, T139Q).
T9 sequence: T1 sequence with T26Q, I54L

Experiment [10] addresses T10, SIX6 (Homo sapiens, UniProt O95475 114-200, T165A).
T10 sequence: T1 sequence with T52A, I54L

The target in experiment [11] is T11, SIX6 (Homo sapiens, UniProt O95475 114-200, L167V).
T11 sequence: T1 sequence with I54V

For experiment [12], the target named is T12, SIX6 (Homo sapiens, UniProt O95475 114-200).
T12 sequence: T1 sequence with I54L

The target of experiment [13] is T13, SIX6 (Homo sapiens, UniProt O95475 114-200, T165I).
T13 sequence: T1 sequence with T52I, I54L

For experiment [14], the target named is NKX3-2 (Homo sapiens, UniProt P78367 192-278, P234S).
NKX3-2 (Homo sapiens, UniProt P78367 192-278, P234S), sequence (P78367 192-278 P234S): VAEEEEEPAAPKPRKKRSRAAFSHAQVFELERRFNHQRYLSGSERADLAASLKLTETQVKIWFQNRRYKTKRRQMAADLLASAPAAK
The target of experiment [15] is NKX3-2 (Homo sapiens, UniProt P78367 192-278).
NKX3-2 (Homo sapiens, UniProt P78367 192-278), sequence (P78367 192-278): as the sequence (P78367 192-278 P234S) above, with S43P counted along it

As for CATGATAC, the binding signal in the experiment with SIX6 [1] is 11.2 upbm affinity estimate (log intensity, higher = more binding, comparable within an allelic series); in the experiment with SIX6 [2], 10.3 upbm affinity estimate (log intensity, higher = more binding, comparable within an allelic series); with SIX6 [3] it was 11.2 upbm affinity estimate (log intensity, higher = more binding, comparable within an allelic series); with SIX6 [4] it was 9.82 upbm affinity estimate (log intensity, higher = more binding, comparable within an allelic series); with SIX6 [5], 10.7 upbm affinity estimate (log intensity, higher = more binding, comparable within an allelic series); with SIX6 [6], 10.9 upbm affinity estimate (log intensity, higher = more binding, comparable within an allelic series). Also, the binding signal was 10.4 upbm affinity estimate (log intensity, higher = more binding, comparable within an allelic series) with SIX6 [7]; 11.3 upbm affinity estimate (log intensity, higher = more binding, comparable within an allelic series) with SIX6 [8]; 11.2 upbm affinity estimate (log intensity, higher = more binding, comparable within an allelic series) with SIX6 [9]; 11.1 upbm affinity estimate (log intensity, higher = more binding, comparable within an allelic series) with SIX6 [10]; 11 upbm affinity estimate (log intensity, higher = more binding, comparable within an allelic series) with SIX6 [11]; 11 upbm affinity estimate (log intensity, higher = more binding, comparable within an allelic series) in the experiment with SIX6 [12]. Also, the binding signal in the experiment with SIX6 [13] was 10.9 upbm affinity estimate (log intensity, higher = more binding, comparable within an allelic series).
In the case of ACGATAGT, the binding signal was 10.4 upbm affinity estimate (log intensity, higher = more binding, comparable within an allelic series) with SIX6 [1]; 10 upbm affinity estimate (log intensity, higher = more binding, comparable within an allelic series) with SIX6 [2]; 10.4 upbm affinity estimate (log intensity, higher = more binding, comparable within an allelic series) in the experiment with SIX6 [3]; 9.75 upbm affinity estimate (log intensity, higher = more binding, comparable within an allelic series) with SIX6 [4]; 10 upbm affinity estimate (log intensity, higher = more binding, comparable within an allelic series) in the experiment with SIX6 [7]; 10.5 upbm affinity estimate (log intensity, higher = more binding, comparable within an allelic series) with SIX6 [8]. For the same sequence, the binding signal with SIX6 [9] was 10.6 upbm affinity estimate (log intensity, higher = more binding, comparable within an allelic series); in the experiment with SIX6 [10], 10.4 upbm affinity estimate (log intensity, higher = more binding, comparable within an allelic series); with SIX6 [11], 10.3 upbm affinity estimate (log intensity, higher = more binding, comparable within an allelic series); with SIX6 [12] it was 10.4 upbm affinity estimate (log intensity, higher = more binding, comparable within an allelic series); in the experiment with SIX6 [13], 10.3 upbm affinity estimate (log intensity, higher = more binding, comparable within an allelic series).
As for ATGATACC, the binding signal was 11.6 upbm affinity estimate (log intensity, higher = more binding, comparable within an allelic series) with SIX6 [1]; 10.5 upbm affinity estimate (log intensity, higher = more binding, comparable within an allelic series) in the experiment with SIX6 [2]; 11.6 upbm affinity estimate (log intensity, higher = more binding, comparable within an allelic series) with SIX6 [3]; 9.82 upbm affinity estimate (log intensity, higher = more binding, comparable within an allelic series) with SIX6 [4]; 11 upbm affinity estimate (log intensity, higher = more binding, comparable within an allelic series) with SIX6 [5]; 11.3 upbm affinity estimate (log intensity, higher = more binding, comparable within an allelic series) with SIX6 [6]. Moreover, the binding signal in the experiment with SIX6 [7] is 10.6 upbm affinity estimate (log intensity, higher = more binding, comparable within an allelic series); with SIX6 [8] it was 11.7 upbm affinity estimate (log intensity, higher = more binding, comparable within an allelic series); in the experiment with SIX6 [9], 11.5 upbm affinity estimate (log intensity, higher = more binding, comparable within an allelic series); with SIX6 [10] it was 11.6 upbm affinity estimate (log intensity, higher = more binding, comparable within an allelic series); in the experiment with SIX6 [11], 11.4 upbm affinity estimate (log intensity, higher = more binding, comparable within an allelic series); with SIX6 [12] it was 11.4 upbm affinity estimate (log intensity, higher = more binding, comparable within an allelic series). In the experiment with SIX6 [13], the binding signal is 11.3 upbm affinity estimate (log intensity, higher = more binding, comparable within an allelic series).
On to CTGGCGCC, for which the binding signal with SIX6 [1] is 8.88 upbm affinity estimate (log intensity, higher = more binding, comparable within an allelic series); in the experiment with SIX6 [2] it was 8.96 upbm affinity estimate (log intensity, higher = more binding, comparable within an allelic series); with SIX6 [3] it was 8.82 upbm affinity estimate (log intensity, higher = more binding, comparable within an allelic series); in the experiment with SIX6 [4], 9.1 upbm affinity estimate (log intensity, higher = more binding, comparable within an allelic series); with SIX6 [5], 8.85 upbm affinity estimate (log intensity, higher = more binding, comparable within an allelic series); in the experiment with SIX6 [6], 8.93 upbm affinity estimate (log intensity, higher = more binding, comparable within an allelic series). Further, the binding signal with SIX6 [7] is 8.9 upbm affinity estimate (log intensity, higher = more binding, comparable within an allelic series); with SIX6 [8], 8.9 upbm affinity estimate (log intensity, higher = more binding, comparable within an allelic series); with SIX6 [9] it was 8.85 upbm affinity estimate (log intensity, higher = more binding, comparable within an allelic series); with SIX6 [10] it was 8.87 upbm affinity estimate (log intensity, higher = more binding, comparable within an allelic series); with SIX6 [11] it was 8.8 upbm affinity estimate (log intensity, higher = more binding, comparable within an allelic series); in the experiment with SIX6 [12] it was 8.82 upbm affinity estimate (log intensity, higher = more binding, comparable within an allelic series). Also, the binding signal is 8.87 upbm affinity estimate (log intensity, higher = more binding, comparable within an allelic series) with SIX6 [13]; 10.6 upbm affinity estimate (log intensity, higher = more binding, comparable within an allelic series) with NKX3-2 [14]; 10.5 upbm affinity estimate (log intensity, higher = more binding, comparable within an allelic series) with NKX3-2 [15].
As to GGTGATAC, the binding signal with SIX6 [1] was 11.3 upbm affinity estimate (log intensity, higher = more binding, comparable within an allelic series); in the experiment with SIX6 [2], 10.3 upbm affinity estimate (log intensity, higher = more binding, comparable within an allelic series); with SIX6 [3] it was 11.3 upbm affinity estimate (log intensity, higher = more binding, comparable within an allelic series); with SIX6 [4], 9.52 upbm affinity estimate (log intensity, higher = more binding, comparable within an allelic series); with SIX6 [5], 10.6 upbm affinity estimate (log intensity, higher = more binding, comparable within an allelic series); with SIX6 [6] it was 11 upbm affinity estimate (log intensity, higher = more binding, comparable within an allelic series). The binding signal is 10.4 upbm affinity estimate (log intensity, higher = more binding, comparable within an allelic series) in the experiment with SIX6 [7]; 11.3 upbm affinity estimate (log intensity, higher = more binding, comparable within an allelic series) with SIX6 [8]; 11.4 upbm affinity estimate (log intensity, higher = more binding, comparable within an allelic series) with SIX6 [9]; 11.3 upbm affinity estimate (log intensity, higher = more binding, comparable within an allelic series) with SIX6 [10]; 11 upbm affinity estimate (log intensity, higher = more binding, comparable within an allelic series) with SIX6 [11]; 11 upbm affinity estimate (log intensity, higher = more binding, comparable within an allelic series) in the experiment with SIX6 [12]. Further, the binding signal with SIX6 [13] is 11 upbm affinity estimate (log intensity, higher = more binding, comparable within an allelic series).
Consider ATCGTGTC, for which the binding signal with SIX6 [1] was 10.1 upbm affinity estimate (log intensity, higher = more binding, comparable within an allelic series); with SIX6 [2], 9.87 upbm affinity estimate (log intensity, higher = more binding, comparable within an allelic series); in the experiment with SIX6 [3], 10.2 upbm affinity estimate (log intensity, higher = more binding, comparable within an allelic series); in the experiment with SIX6 [4], 9.63 upbm affinity estimate (log intensity, higher = more binding, comparable within an allelic series); with SIX6 [5] it was 9.93 upbm affinity estimate (log intensity, higher = more binding, comparable within an allelic series); with SIX6 [7], 9.97 upbm affinity estimate (log intensity, higher = more binding, comparable within an allelic series). The binding signal is 10.3 upbm affinity estimate (log intensity, higher = more binding, comparable within an allelic series) with SIX6 [8]; 10.3 upbm affinity estimate (log intensity, higher = more binding, comparable within an allelic series) with SIX6 [10]; 10.3 upbm affinity estimate (log intensity, higher = more binding, comparable within an allelic series) with SIX6 [12].
As to GATACCGA, the binding signal with SIX6 [1] is 10.5 upbm affinity estimate (log intensity, higher = more binding, comparable within an allelic series); with SIX6 [2], 9.92 upbm affinity estimate (log intensity, higher = more binding, comparable within an allelic series); in the experiment with SIX6 [3], 10.4 upbm affinity estimate (log intensity, higher = more binding, comparable within an allelic series); in the experiment with SIX6 [4] it was 9.38 upbm affinity estimate (log intensity, higher = more binding, comparable within an allelic series); with SIX6 [5], 10.1 upbm affinity estimate (log intensity, higher = more binding, comparable within an allelic series); with SIX6 [7], 9.98 upbm affinity estimate (log intensity, higher = more binding, comparable within an allelic series). Further, the binding signal was 10.6 upbm affinity estimate (log intensity, higher = more binding, comparable within an allelic series) in the experiment with SIX6 [8]; 10.6 upbm affinity estimate (log intensity, higher = more binding, comparable within an allelic series) in the experiment with SIX6 [9]; 10.5 upbm affinity estimate (log intensity, higher = more binding, comparable within an allelic series) with SIX6 [10]; 10.5 upbm affinity estimate (log intensity, higher = more binding, comparable within an allelic series) with SIX6 [12].
